# Laboratory results reported in ChEMBL document CHEMBL3988442, “University of Dundee, Small-Polar-MMV Screening Library” (2021).
# Hit rate of the full screen: of about 69,000 compounds, about 1,000 (1.4%) showed an effect of 50% or more. The sample holds strong results, similar compounds and a random draw of the others, so the mix is not that of the screen.
# Tested on: Leishmania donovani
# Experiment: Leishmania intramacrophage assay
# Assay type: functional, organism-based
# Design: scale not given: in the data most compounds retested in dose-response had high values
smiles,measurement,setting,value
Cc1nc(C)c(C)c(NCc2cnn3cccnc23)n1,Percent Effect,"30.3 µM, […]",15.17%
Cc1ccc(O)c(CNc2cccc(CN3CCSCC3)c2)n1,Percent Effect,"30.3 µM, […]",6.923%
Cc1nc(CN2C(=O)CCC23CCN(Cc2cccn2C)CC3)cs1.O=C(O)C(F)(F)F.O=C(O)C(F)(F)F,Percent Effect,"30.3 µM, […]",2.496%
N#CCCN(CC1CCOC1)Cn1ccc(-c2ccccc2)n1 (centres undefined),Percent Effect,"30.3 µM, […]",16.63%
CC(C)c1n[nH]c(C(=O)NC(C)c2ccncc2)c1Br (centres undefined),Percent Effect,30 µM,13.54%
CC(C)c1n[nH]c(C(=O)Nc2ccncc2)c1Br,Percent Effect,"30 µM, 30.03 µM",62.71%
COc1ccncc1NC(=O)c1[nH]nc(C(C)C)c1Br,Percent Effect,"30.3 µM, […]",16.78%
N[C@@H]1CCN(Cc2cc(-c3ccccc3OC(F)(F)F)no2)C[C@H]1O,Percent Effect,"30.3 µM, […]",12.53%
NC1CCCCN(Cc2cc(-c3ccccc3OC(F)(F)F)no2)C1 (centres undefined),Percent Effect,"30.3 µM, […]",99.07%
OC1COCCN(Cc2cc(-c3ccccc3OC(F)(F)F)no2)C1 (centres undefined),Percent Effect,"30.3 µM, […]",-21.47%
COc1ccc(C)cc1CN1CCC(c2cc3ncccc3cn2)CC1.Cl,Percent Effect,"30.3 µM, […]",41.3%
CS(=O)(=O)N1CCC(C(=O)Nc2nnc(C(F)(F)F)[nH]2)CC1,Percent Effect,"30.3 µM, […]",1.048%
COC[C@@H]1CCCN1C(=O)c1cc(-c2ccc(OC)cc2)n[nH]1,Percent Effect,"30.3 µM, […]",15.18%
CN(Cc1nnc2n1CCC2)S(=O)(=O)c1cc(Br)ccc1Br,Percent Effect,"30.3 µM, […]",22.5%
CN1CCC(N(Cc2ccco2)S(=O)(=O)c2ccc(Cl)cc2)CC1,Percent Effect,"30.3 µM, […]",24.1%
Cc1nnc(CN(C)S(=O)(=O)c2ccc(Br)cc2Cl)n1C,Percent Effect,"30.3 µM, […]",25.06%
O=c1cc(CN(Cc2ccco2)C2CC2)nc2ccc(Br)cn12,Percent Effect,"30.3 µM, […]",12.01%
CN1CCC(N(Cc2ccco2)S(=O)(=O)c2ccc(Br)cc2Cl)CC1,Percent Effect,"30.3 µM, […]",87.02%
CN1CCC(N(Cc2ccco2)S(=O)(=O)c2cc(Br)ccc2Br)CC1,Percent Effect,"30.3 µM, […]",95.6%
Cc1ccc(NCCCNC(=O)C2CCCN(Cc3ccco3)C2)nc1 (centres undefined),Percent Effect,"30.3 µM, […]",-17.24%
Cc1nc(CN(C)c2nccc(C(F)(F)F)n2)cs1,Percent Effect,"30.3 µM, […]",5.886%
Cc1cnn(CCNc2nc(C)cc(N(C)C)n2)c1,Percent Effect,"30.3 µM, […]",-24.91%
COCCN1CCC(NC(=O)C/C=C/c2ccc(C(C)C)cc2)CC1,Percent Effect,"30.3 µM, […]",51.69%
CC(C)c1ccc(/C=C/CC(=O)NC2CCN(C(N)=O)CC2)cc1,Percent Effect,"30.3 µM, […]",-5.908%
CC(C)c1ccc(/C=C/CC(=O)NC2CCN(C(N)=O)C2)cc1 (centres undefined),Percent Effect,"30.3 µM, […]",6.492%
O=C(CC1CC1)N1CCN(Cc2ccncc2)c2ncccc2C1.O=C(O)C(F)(F)F.O=C(O)C(F)(F)F,Percent Effect,"30.3 µM, […]",-1.398%
CCc1cc(C(=O)N2CCC3(CCCN(CC4CC4)C3=O)C2)cs1 (centres undefined),Percent Effect,"30.3 µM, […]",12.28%
O=C1NCCCc2c1oc1ccc(O)c(CN3CCOCC3)c21,Percent Effect,"30.3 µM, […]",56.93%
NC(=O)C1CN(Cc2c(O)ccc3oc4c(c23)CCCC4)CCO1 (centres undefined),Percent Effect,"30.3 µM, […]",24.24%
Oc1ccc2oc3c(c2c1CN1CCOCC1)CCCC3,Percent Effect,"30.3 µM, […]",27.1%
CN1CCOC(CNCc2csc(C3CCCCC3)n2)C1 (centres undefined),Percent Effect,30 µM,56.43%
CN1CCOC(CNCc2csc(C3CCCC3)n2)C1 (centres undefined),Percent Effect,30 µM,13.96%
Cc1nc(CNCC2CN(C)CCO2)cs1 (centres undefined),Percent Effect,"30 µM, 30.03 µM",33.12%
COc1ccc(CN2C[C@@H]3CC[C@H](C2)N(Cc2snnc2C)C3)cc1,Percent Effect,"30.3 µM, […]",-20.42%
CS(=O)(=O)NCC1(c2ccccc2Br)CC1,Percent Effect,"30.3 µM, […]",-0.01271%
CN(C)S(=O)(=O)NCC1(c2ccccc2Br)CC1,Percent Effect,"30.3 µM, […]",-4.461%
NS(=O)(=O)NCC1(c2ccccc2Br)CC1,Percent Effect,"30.3 µM, […]",94.29%
CC(C)(O)c1cc(CC2(NCc3ccccc3Cl)COC2)no1,Percent Effect,"30.3 µM, […]",25.25%
Cc1ccc(C(C)NCc2cn(CCC(N)=O)c3ccccc23)cc1C (centres undefined),Percent Effect,"30.3 µM, […]",88.97%
CC(C)n1cnnc1CCNCc1cn(CCC(N)=O)c2ccccc12,Percent Effect,"30.3 µM, […]",32.43%
CC(NCc1cn(CCC(N)=O)c2ccccc12)c1nncn1C (centres undefined),Percent Effect,"30.3 µM, […]",-7.777%
O=C(Cn1c(=O)nc2n1C(=O)N(c1ccccc1)C2)NC1CCCCC1,Percent Effect,"30.3 µM, […]",-29.26%
COc1ccccc1CN1C(=O)O[C@@H]2CN(Cc3cccc(C)n3)C[C@@H]21,Percent Effect,"30.3 µM, […]",-18.87%
CC(C)c1nnc2n1CC(CNCc1nc3ccccc3s1)CC2 (centres undefined),Percent Effect,"30.3 µM, […]",-6.919%
O=C(Nc1c(N2CCCC2)cccc1N1CCCC1)c1ccccn1,Percent Effect,"30.3 µM, […]",56.83%
O=C(Nc1c(N2CCCC2)cccc1N1CCCC1)c1cnsn1,Percent Effect,"30.3 µM, […]",-91.54%
O=C(Nc1c(N2CCCC2)cccc1N1CCCC1)c1cnccn1,Percent Effect,"30.3 µM, […]",2.563%
N#Cc1ccccc1CN1C[C@@H]2CC[C@H](C1)N(CC1CC1)C2=O,Percent Effect,"30 µM, 30.03 µM",6.562%
COc1ccc(CNC(=O)CCc2c(C)noc2C)cc1F,Percent Effect,"30.3 µM, […]",14.24%
c1ccc(Cc2nc(CNC3CCC4(CCNCC4)CC3)no2)cc1,Percent Effect,"30.3 µM, […]",-22.96%
CCOC(=O)N1CCN(C(=O)C2CC(=O)N(c3ccccc3Br)C2)CC1 (centres undefined),Percent Effect,"30.3 µM, […]",15.14%
Cc1ccccc1NCc1nc2n(n1)CCCCC2,Percent Effect,"30.3 µM, […]",-2.813%
Cc1ccc(Cl)cc1NCc1nc2n(n1)CCCCC2,Percent Effect,"30.3 µM, […]",5.268%
Cc1c(Cl)cccc1NCc1nc2n(n1)CCCCC2,Percent Effect,"30.3 µM, […]",55.49%
Cl.Cl.O=C(NCc1cncc2c1CCN(Cc1cccc(F)c1)C2)C1CC1,Percent Effect,"30 µM, 30.03 µM",-3.8%
CC(NC(=O)NCCn1ccnc1)c1nncn1C (centres undefined),Percent Effect,"30.3 µM, […]",-59.34%
CCc1nc(NC(=O)NCCc2scnc2C)nn1C,Percent Effect,"30.3 µM, […]",-19.54%
CC1CCCN(Cc2csc(-c3ncccn3)n2)CC1 (centres undefined),Percent Effect,"30 µM, 30.03 µM",43.73%
CCCC1CCCN(Cc2csc(-c3cnn(C)c3)n2)CC1 (centres undefined),Percent Effect,"30 µM, 30.03 µM",-20.44%
CCCC1CCCN(Cc2csc(-c3ncccn3)n2)CC1 (centres undefined),Percent Effect,30 µM,77.24%
CC1=NC2(CCN(CC(C)c3ccccc3)CC2)C(=O)N1 (centres undefined),Percent Effect,"30.3 µM, […]",10.6%
CC(CN1CCC2(CC1)N=C(c1cccnc1)NC2=O)c1ccccc1 (centres undefined),Percent Effect,"30.3 µM, […]",100.2%
O=C1NC(c2cccnc2)=NC12CCN(CCCc1ccccc1)CC2,Percent Effect,"30.3 µM, […]",-4.495%
Cc1nc(CN2CCCC(CCc3ccc(F)cc3F)C2)c[nH]1 (centres undefined),Percent Effect,"30 µM, 30.03 µM",30.76%
Cc1nc(CN2CCCC(CCc3c(F)cccc3F)C2)c[nH]1 (centres undefined),Percent Effect,"30 µM, 30.03 µM",47.92%
Cc1nc(CN2CCCC(CCc3ccc(F)c(F)c3)C2)c[nH]1 (centres undefined),Percent Effect,"30.3 µM, […]",65.39%
COCC1CN(C(=O)Nc2cc(-n3cccc3)ccc2F)CCO1 (centres undefined),Percent Effect,"30.3 µM, […]",7.734%
CNC(=O)CN1CCOC(c2cccc(N)n2)C1 (centres undefined),Percent Effect,"30.3 µM, […]",18.21%
CN(Cc1nnc(C2CC2)n1C)C1CCN(Cc2nccn2C)C1 (centres undefined),Percent Effect,30 µM,20.02%
O=C(NCCc1nncn1C1CC1)C1(Cc2ccccc2)CCC1,Percent Effect,"30.3 µM, […]",8.956%
CN(C)CCN(Cc1ccccn1)Cc1ccnn1C1CCCCO1.O=C(O)CC(O)(CC(=O)O)C(=O)O (centres undefined),Percent Effect,"30.3 µM, […]",29.57%
Cc1sc2nc(CCN)nc(N(C)CCCC3CCCO3)c2c1C (centres undefined),Percent Effect,"30.3 µM, […]",63.54%
Cc1sc2nc(CCN)nc(N(CCN(C)C)CC3CCCO3)c2c1C (centres undefined),Percent Effect,"30.3 µM, […]",38.72%
COCCN(CC1CC1)c1nc(CCN)nc2sc(C)c(C)c12,Percent Effect,"30.3 µM, […]",77.93%
CCCSc1nn(CCN(C)C)c2nc3sc(C)c(CC)c3c(=O)n12,Percent Effect,"30.3 µM, […]",45.45%
CCN(CCN(C)C)c1nc(CCN)nc2sc(C)c(C)c12,Percent Effect,"30.3 µM, […]",54.95%
CC(=O)N1CCc2c(nc(N(C)C)nc2N(C)CCCC2CCCO2)C1 (centres undefined),Percent Effect,"30.3 µM, […]",-1.539%
Cc1nn(C2CCS(=O)(=O)C2)c(O)c1Cc1ccccc1 (centres undefined),Percent Effect,"30.3 µM, […]",20.59%
Cc1csc(CN(CC2CCCO2)C(=O)c2ccc(C)nc2C)n1 (centres undefined),Percent Effect,"30.3 µM, […]",-39.1%
Cc1cc(=O)n(C)cc1NC(=O)Cc1cccc(Cl)c1,Percent Effect,"30.3 µM, […]",-5.155%
CCOCC1CN(CC2CC2)Cc2nn(CC3CC3)cc21.O=C(O)C(F)(F)F (centres undefined),Percent Effect,"30.3 µM, […]",-3.875%
CNC(=O)c1ccc(C2CN(C(=O)c3cnn(C)c3)CCO2)nc1 (centres undefined),Percent Effect,"30.3 µM, […]",4.595%
CN(C)CCO[C@@H]1CC[C@H]2[C@H]1OCCN2C(=O)COc1ccccc1.O=C(O)C(F)(F)F,Percent Effect,"30 µM, 30.03 µM",28.35%
NS(=O)(=O)c1ccc(N2CCN(CCCc3cn[nH]c3)CC2)cc1,Percent Effect,"30.3 µM, […]",-5.312%
COc1ccc(S(=O)(=O)N2CCC[C@@H]3CN(C(=O)C4CC4)C[C@@H]32)cc1F,Percent Effect,"30.3 µM, […]",-21.4%
CCCc1ccc(OCCNCc2ccco2)c(OC)c1.Cl,Percent Effect,"30.3 µM, […]",65.86%
COc1cc(C(C)=O)ccc1OCCNCc1ccco1.Cl,Percent Effect,"30.3 µM, […]",31.62%
COc1cc(CNCc2ccco2)ccc1OCCO.Cl,Percent Effect,"30.3 µM, […]",36%
Cc1noc(CN(Cc2cccc(C#N)c2)Cc2ccco2)n1,Percent Effect,"30.3 µM, […]",-9.737%
O=C(c1cnccn1)N1CCN2C[C@H](OCC3CC3)C[C@H]2C1,Percent Effect,"30.3 µM, […]",-6.525%
Cc1cccc(Cc2cc(C)nc(C3CCCNC3)c2)c1 (centres undefined),Percent Effect,"30.3 µM, […]",59.44%
Cc1cc(Cc2ccccc2)cc(C2CCCNC2)n1 (centres undefined),Percent Effect,"30.3 µM, […]",19.14%
Cc1cc(Cc2ccccc2F)cc(C2CCCNC2)n1 (centres undefined),Percent Effect,"30.3 µM, […]",9.469%
Cc1cc(Cc2ccccc2C)cc(C2CCCNC2)n1 (centres undefined),Percent Effect,"30.3 µM, […]",39.73%
Cc1cc(Cc2cccc(C(F)(F)F)c2)cc(C2CCCNC2)n1 (centres undefined),Percent Effect,"30.3 µM, […]",91.42%
Cc1cc(Cc2ccc(F)cc2)cc(C2CCCNC2)n1 (centres undefined),Percent Effect,"30.3 µM, […]",22.51%
CC(O)CCN(C)C(=O)Nc1ccc(Br)cc1 (centres undefined),Percent Effect,"30.3 µM, […]",-0.06572%
Cc1ccc(CNC(=O)CN2CCCC(Cn3cncn3)C2)cc1 (centres undefined),Percent Effect,30 µM,15.14%
Nc1nc(N2CCCCCC2)ncc1C(=O)NCc1ccc(F)c(Cl)c1,Percent Effect,"30.3 µM, […]",1.039%
CC(CO)CSc1ncnc2[nH]ncc12 (centres undefined),Percent Effect,"30.3 µM, […]",-17.01%
O=C(O)C(F)(F)F.O=C(O)C(F)(F)F.O=C1COC2(CCN(Cc3cccnc3)CC2)CN1,Percent Effect,"30.3 µM, […]",22.41%
Cc1nc2c(c(NC(C)C)n1)CCN(C1CCOCC1)CC2.O=C(O)C(F)(F)F,Percent Effect,"30.3 µM, […]",14.91%
CC(C)Nc1nc2c(c(NC3CC3)n1)CCN(C(=O)C1CCOC1)CC2 (centres undefined),Percent Effect,"30.3 µM, […]",26.08%
CC(C)Nc1nc2c(c(NC3CC3)n1)CCN(C1CCOCC1)CC2,Percent Effect,"30.3 µM, […]",70.3%
